FGF22 binding: binders of human FGF22 protein, primary screen, FGF22 synaptogenesis inhibitor project, biophysical, thermal shift, single point; activity (Tm shift, normalised), % at 9.99 µM; hit rate 1.5% among 340,000; Fibroblast growth factor 22 (Homo sapiens), Q9HCT0; AID 651658, 2012; recombinant FGF22 thermal shift, SYPRO orange fluorescence; percent of sucrose octasulfate shift, DMSO zero;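 active = mean Tm shift, scaled 0 neutral to 100 positive control, at about 1.3% or above, every replicate too, limit read from the data; inconclusive = no clear call, values can overlap the other calls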
Target sequence (Q9HCT0 whole entry, looked up): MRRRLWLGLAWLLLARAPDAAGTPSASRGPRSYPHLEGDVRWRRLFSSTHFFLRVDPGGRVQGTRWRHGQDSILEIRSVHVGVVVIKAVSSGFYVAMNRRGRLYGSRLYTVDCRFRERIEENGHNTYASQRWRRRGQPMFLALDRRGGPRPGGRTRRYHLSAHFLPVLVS
Vif imaging: HIV Vif self-association inhibitors, primary screen, imaging, HEK293T, single point. HEK293T cells, Vif self-association by quenched fluorescence, 24 h. inhibition, % at 7.49 µM. hit rate 0.35% among 340,000. AID 602346, 2012; in the data active = inhibition above about 50%, passing the limit was not always enough; inconclusive = no clear call, values can overlap the other calls; inactive = below about 31%
CFTR F508del cor: F508del CFTR correction, initial screen, CFBE line, single point; CFBE cells, YFP halide quenching; stimulated with forskolin plus potentiator P3; % fluorescence drop versus neutral controls; activity (quench increase), % at 7.58 µM; hit rate 0.36% among 350,000;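 active = mean added fluorescence quench of at least 8% versus neutral control, with both replicates also reaching 8%; inconclusive = only one of the mean or replicate conditions met; inactive = mean below 8% and not both replicates reaching 8%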;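 also: cells transiently co-express mutant CFTR-F508del with the halide-sensitive YFP; corrector assay measuring rescue of mutant channel to the surface after 24 h compound exposure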
Numbers stand for hits; . = inactive; ? = inconclusive; / = no result shown. Only some compounds are listed: those with a hit (about 1.7% of all), similar ones and a draw of the others.

SMILES	FGF22 binding	Vif imaging	CFTR F508del cor
C[C@H]1CN([C@@H](C)CO)C(=O)c2cc(NS(=O)(=O)c3cccs3)ccc2O[C@H]1CN(C)S(=O)(=O)c1cccs1	/	/	.
C[C@@H]1CN([C@@H](C)CO)C(=O)c2cc(NC(=O)NC3CCCCC3)ccc2O[C@@H](C)CCCCO[C@@H]1CN(C)S(=O)(=O)c1ccc(Cl)cc1	.	/	.
CCN1[C@@H]2c3ccc(C4=CCCCC4)c(=O)n3C[C@H]1[C@H](CO)[C@H]2C(=O)NC1Cc2ccccc2C1	/	/	.
COc1cccc(C#Cc2ccc([C@H]3[C@@H](C#N)N(C(=O)C4CC4)[C@@H]3CO)cc2)c1	.	/	.
O=C(NC(=S)NCc1ccc(Cl)cc1Cl)c1ccco1	43	.	.
N#C[C@@H]1[C@@H](c2ccc(C3=CCCCC3)cc2)[C@@H](CO)N1S(=O)(=O)c1ccccc1	.	/	.
CN1C(=O)c2cc(NC(=O)c3cccc(F)c3)ccc2OC[C@H]2O[C@H](CC(=O)NCC3CC3)CC[C@H]21	/	/	.
CN1C(=O)c2cc(NC(=O)c3cccc(F)c3)ccc2OC[C@H]2O[C@H](CC(=O)NCC3CC3)CC[C@@H]21	.	/	.
CNS(=O)(=O)c1cccc(C(=O)Nc2cccnc2)c1	/	51	/
NC(=O)c1sc2nc(-c3ccccc3)ccc2c1N	.	61	.
C[C@H]1CN([C@@H](C)CO)C(=O)c2cccc(N(C)C)c2O[C@@H]1CN(C)Cc1ccncc1	.	/	.
CNC(=O)C[C@@H]1CC[C@H]2[C@H](COc3ccc(NS(=O)(=O)c4cccc(F)c4)cc3C(=O)N2C)O1	.	/	.
COc1cccc(-c2ccc3c(c2)O[C@@H](CN(C)C)[C@@H](C)CN([C@H](C)CO)S3(=O)=O)c1	.	/	.
O=C(Nc1ccc(-c2nc3ccccc3[nH]2)cc1)C1CCCO1 (stereo not drawn)	8.6	/	.
COc1cccc(OCc2nnc(-c3cccs3)o2)c1	43	.	.
COc1cccc(Sc2ccccc2/C=N/NC(N)=O)c1	.	.	8.8
C/C(=N\NC(=O)c1ccc2c(c1)OCO2)c1ccc2c(c1)OCO2	.	.	.
CN(C)C(=O)c1cccc(-c2ccc(C3[C@H]4CNC[C@@H]3N4Cc3cccnc3)cc2)c1 (stereo partly drawn)	.	/	.
CN(C)c1ccc2c(c1)[C@@H]1C[C@H](CC(=O)O)O[C@H](CO)[C@@H]1O2	.	/	.
N#Cc1ccccc1COc1ccc(/C=C/C(=O)O)cc1	43	.	.
CC(C)NC(=O)Nc1ccc2c(c1)C(=O)N([C@@H](C)CO)C[C@@H](C)[C@H](CN(C)CC1CC1)OCCCC[C@@H](C)O2	.	/	.
CC1C(=O)N(Cc2cn(CCC3OCCCO3)nn2)CCS(=O)(=O)N1Cc1ccc(-c2ccccc2)cc1 (stereo not drawn)	.	.	.
C[C@@H](NC(=O)C[C@H]1CC[C@@H]2[C@H](COC[C@H](O)CN2Cc2cc(F)ccc2F)O1)c1ccccc1	.	/	.
COc1ccc(-c2c(C)n([O-])c3c([n+]2=O)CCCCC3)cc1OC	43	.	.
Cc1noc(C)c1COc1ccc(C(=O)N2CCN(S(=O)(=O)c3ccc(F)cc3)CC2)cc1	.	.	26
SMILES	FGF22 binding	Vif imaging	CFTR F508del cor
Cc1cc(O)cc(C)c1Cl	.	.	/
C/C(=N/NC(=O)c1ccncc1)C1=C(O)CC(C)(C)CC1=O	44	.	.
N#C[C@@H]1[C@H](c2ccccc2-c2ccccc2F)[C@@H](CO)N1C(=O)C1CCC1	.	/	.
CC(C)(c1ccccc1)c1ccc(OCC2CO2)cc1 (stereo not drawn)	.	.	.
CC(=O)OCc1c(C(F)(F)F)nn(C)c1Oc1cccc(C(F)(F)F)c1	/	.	/
Cc1nc(NC(=S)Nc2ccccc2)sc1C	43	.	.
CC1CCCC(C)N1C(=O)COC(=O)c1ccc(O)cc1 (stereo not drawn)	/	.	/
Cc1cccc(C)c1OCC(=O)OCC(=O)Nc1ccc(Cl)cn1	.	.	23
COc1ccc(C#Cc2c(-c3ccc(OC)cc3)oc3ccc(-c4ccc(OC)cc4)cc23)cc1	.	.	.
O=C(c1c(O)cc(O)cc1O)C1c2c(cc(O)c3c2O[C@H](c2ccc(O)cc2)[C@@H](O)C3)OC1c1ccc(O)cc1 (stereo partly drawn)	1.5	.	.
O=C(NC[C@@H]1[C@@H](c2ccccc2)[C@@H](CO)N1C(=O)C1CCC1)NC1CCCC1	/	/	.
CC(=O)c1c(C)[nH]c(C(=O)Nc2ccc(Cl)cc2)c1C	.	.	.
CC(=O)Nc1ccc(C2=NNC(=NCC3CCCO3)SC2)cc1 (stereo not drawn)	.	.	.
CNCc1sccc1C	43	.	.
COC(=O)Nc1ccc(S(=O)(=O)Nc2ccc(C(=O)O)cc2)cc1	43.2	.	.
CC(C)(CO)NS(=O)(=O)c1ccc2c(c1)C(=NO)c1cc(S(=O)(=O)NC(C)(C)CO)ccc1-2	42.9	.	.
N#C/C(=C\c1ccc(OCc2ccccc2)cc1)C(N)=O	.	.	.
O=C(/C=C/c1ccccc1)Nc1cc(C(=O)O)cc(C(=O)O)c1	.	.	.
C[C@H](O)C#Cc1cnc2c(c1)C(=O)N([C@@H](C)CO)C[C@H](C)[C@H](CN(C)CC1CCOCC1)O2	.	/	.
CN(C)S(=O)(=O)c1cccc(C(=O)Nc2cc(Cl)cc(Cl)c2)c1	/	.	/
CO[C@H]1CN(C)C(=O)c2ccc(NC(=O)C3CCOCC3)cc2OC[C@H](C)N(Cc2cccnc2)C[C@@H]1C	.	/	.
O=S(=O)(Cc1ccccc1)NCC[C@H]1CC[C@@H](NS(=O)(=O)c2ccc(F)cc2)[C@@H](CO)O1	.	/	.
CC(C)OCCCNC(=O)Cc1ccc(F)cc1	43	.	.
COc1ccc(NC(=O)CSc2nccn2C)cc1S(N)(=O)=O	2.4	.	.
C[C@H](O)C#Cc1ccc2c(c1)O[C@@H](CN(C)CC1CC1)[C@@H](C)CN([C@@H](C)CO)S2(=O)=O	/	/	.
COc1cc(OC)cc(C(=O)N/N=C2/SCC(=O)N2Cc2ccco2)c1	.	.	.
CC(C)NC(=O)N(C)C[C@@H]1Oc2c(NS(=O)(=O)c3cccs3)cccc2C(=O)N([C@@H](C)CO)C[C@H]1C	.	/	.
COc1ccc(F)cc1-c1cc(NC(C)=O)c2ncc(-c3cc(OC)c(OC)c(OC)c3)n2c1	.	68	.

Bioassay records deposited in PubChem by Broad Institute.
